Consider seven compounds from PubChem BioAssay.

The nature of experiment [1]: blockers of polyQ-driven CASP3 activation – cell-based (AID 1583). Particulars: polyglutamine-induced caspase-3 activation, cell assay; stronger effect = higher value;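 tested at 10 µM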.
The nature of experiment [2]: yeast 75Q aggregation reduction – 75Q-TubU reporter (AID 1593). Particulars: Yeast 75Q polyglutamine aggregation reporter.
A short description of experiment [3]: restoration of touch response, mutant HTT neurons – whole organism, C. elegans mechanosensory neurons, N-terminal huntingtin (AID 1599). Particulars: C. elegans polyQ-huntingtin mechanosensory neurons, stronger effect = higher value.
Experiment [4] in a line: blockers of cytochrome c efflux from mitochondria – biochemical, purified mitochondria (AID 1603).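 Note: mouse liver mitochondria challenged with calcium chloride; signal normalized to the plate average as 100%.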 Particulars: stronger effect = lower value.
A short description of experiment [5]: polyglutamine aggregate formation blockers (AID 1604). Particulars: polyglutamine-induced protein aggregation inhibition assay; stronger effect = higher value; tested at 2.5 µM.
The nature of experiment [6]: glutamate transport activators, MN-1 cells, MN-1 cell line (AID 1612).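 Note: tested at 1 µM final; 0% = mean of DMSO vehicle wells on each plate; positive means more glutamate uptake than control and negative means less.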 Particulars: MN-1 motor neuron cells, stronger effect = higher value.
Experiment [7] is described as follows: GFP-Q80 aggregate reduction, neuronal-like cells, cell-based, NGF-treated PC12, GFPQ80 (AID 1614).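 Note: lower means fewer inclusions and 0 means no inclusions at all.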 Particulars: PC12 NGF-treated GFP-polyQ80 inclusion reduction.
A short description of experiment [8]: 75Q-TubH aggregate inhibition, S. cerevisiae, yeast (AID 1616). Particulars: S. cerevisiae 75Q-TubH polyglutamine aggregation suppression; stronger effect = higher value.
The target of experiment [9] is 6-phosphogluconate dehydrogenase, decarboxylating (Homo sapiens) (UniProt P52209). Briefly: inhibition of human phosphogluconate dehydrogenase – biochemical, recombinant enzyme, NADPH absorbance, primary screen (AID 1159550;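 active = at least 20% inhibition of 6-phosphogluconate dehydrogenase activity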). Particulars: recombinant 6PGD, NADPH absorbance 341 nm; at 10 µM; stronger effect = higher value.
Sequence of 6-phosphogluconate dehydrogenase, decarboxylating (Homo sapiens) (P52209 whole entry, looked up): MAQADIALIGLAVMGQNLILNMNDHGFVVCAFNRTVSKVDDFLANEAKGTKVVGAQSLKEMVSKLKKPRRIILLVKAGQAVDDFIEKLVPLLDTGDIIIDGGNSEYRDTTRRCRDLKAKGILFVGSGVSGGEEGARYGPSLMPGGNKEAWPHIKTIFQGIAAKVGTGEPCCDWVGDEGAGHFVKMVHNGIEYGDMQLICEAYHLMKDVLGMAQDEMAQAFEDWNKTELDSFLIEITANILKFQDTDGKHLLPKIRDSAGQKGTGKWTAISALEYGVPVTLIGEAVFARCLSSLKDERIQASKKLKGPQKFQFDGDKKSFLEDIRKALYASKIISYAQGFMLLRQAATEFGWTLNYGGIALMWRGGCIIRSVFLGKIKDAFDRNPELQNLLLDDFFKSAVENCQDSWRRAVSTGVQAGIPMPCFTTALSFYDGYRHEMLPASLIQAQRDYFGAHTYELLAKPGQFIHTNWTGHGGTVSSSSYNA
The nature of experiment [10]: EMT-state selective cytotoxicity in co-culture – imaging, PC-3E GFP, TEM4-18 mCherry, primary screen (AID 1345086;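 active = compounds killing one labelled cell type while sparing the other, by normalised counts and ratio limits, not self-fluorescent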;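 for all read-outs here: cells exposed to compound for 72 h before imaging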;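 for red/green cell ratio (normalised): normalised mesenchymal count divided by normalised epithelial count so high means epithelial killing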). Particulars: PC-3E GFP / TEM4-18 mCherry co-culture, imaging cell counts, at 1 µM; for red/green cell ratio (normalised): actives lie on both sides, counts scaled to control wells, 1 = unselective.
A short description of experiment [11]: viability loss with induced miR-34 in A549 – imaging, A549 dox-inducible miR-34, nuclei and caspase counts, primary screen (AID 1347080). Particulars: A549 miR-34 inducible, Hoechst nuclei count, 48 h.
Experiment [12] can be described thus: MELAS cybrid and Rieske KO viability enhancers – cell-based, MELAS cybrids, Rieske KO mouse fibroblasts, CellTiter-Glo, primary screen (AID 1508586;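 active = mean z-score across replicates of 1.96 or higher in either the MELAS or the Rieske mutant cell line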;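 note: z relative to plate mean and SD of compound and empty wells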). Particulars: low glucose.
In experiment [13] the target is NAD(+) hydrolase SARM1 (Homo sapiens) (UniProt Q6SZW1). Briefly: blocking NAD cleavage by SARM1 SAM-TIR – cell lysate, NAD-Glo luminescence (AID 1508614;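 active = compound whose remaining NAD level is above about 45 nM, limit read from the data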;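 note: higher remaining NAD means stronger inhibition of SARM1 NADase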). Particulars: SAM-TIR HEK293T lysate NADase, at 1 µM, stronger effect = higher value.
Sequence of NAD(+) hydrolase SARM1 (Homo sapiens) (Q6SZW1 whole entry, looked up, the tested form may be a part): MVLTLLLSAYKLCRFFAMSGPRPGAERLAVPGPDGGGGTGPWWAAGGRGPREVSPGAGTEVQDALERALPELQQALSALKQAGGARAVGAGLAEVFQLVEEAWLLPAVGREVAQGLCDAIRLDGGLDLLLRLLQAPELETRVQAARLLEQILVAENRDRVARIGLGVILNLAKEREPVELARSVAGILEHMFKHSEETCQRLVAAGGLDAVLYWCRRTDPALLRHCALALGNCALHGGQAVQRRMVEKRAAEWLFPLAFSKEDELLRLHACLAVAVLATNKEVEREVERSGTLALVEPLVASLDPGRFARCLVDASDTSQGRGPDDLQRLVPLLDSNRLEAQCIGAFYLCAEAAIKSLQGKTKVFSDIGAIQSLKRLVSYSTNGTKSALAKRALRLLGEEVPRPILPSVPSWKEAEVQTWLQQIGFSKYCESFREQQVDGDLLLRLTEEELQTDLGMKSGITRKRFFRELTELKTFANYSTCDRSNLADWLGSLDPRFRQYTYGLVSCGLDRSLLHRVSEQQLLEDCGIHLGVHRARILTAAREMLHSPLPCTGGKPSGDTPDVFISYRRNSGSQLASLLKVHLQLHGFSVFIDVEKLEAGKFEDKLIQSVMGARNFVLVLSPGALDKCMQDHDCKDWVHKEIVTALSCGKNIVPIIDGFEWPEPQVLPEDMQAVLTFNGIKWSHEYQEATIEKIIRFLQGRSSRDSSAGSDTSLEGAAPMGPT
The target in experiment [14] is Mitogen-activated protein kinase 7 (Homo sapiens) (UniProt Q13164). Put plainly: Gal4-ERK5 driven luciferase induction – cell-based, HTS, primary screen (AID 1508626;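 active = luciferase signal above three times the same-plate solvent-only control wells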;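 note: luciferase driven by Gal4-ERK5 fusion binding five Gal4 sites before minimal TATA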). Particulars: HeLa Gal4-ERK5 transactivation, 18 h, at 5 µM, stronger effect = higher value.
Sequence of Mitogen-activated protein kinase 7 (Homo sapiens) (Q13164 whole entry, looked up, the tested form may be a part): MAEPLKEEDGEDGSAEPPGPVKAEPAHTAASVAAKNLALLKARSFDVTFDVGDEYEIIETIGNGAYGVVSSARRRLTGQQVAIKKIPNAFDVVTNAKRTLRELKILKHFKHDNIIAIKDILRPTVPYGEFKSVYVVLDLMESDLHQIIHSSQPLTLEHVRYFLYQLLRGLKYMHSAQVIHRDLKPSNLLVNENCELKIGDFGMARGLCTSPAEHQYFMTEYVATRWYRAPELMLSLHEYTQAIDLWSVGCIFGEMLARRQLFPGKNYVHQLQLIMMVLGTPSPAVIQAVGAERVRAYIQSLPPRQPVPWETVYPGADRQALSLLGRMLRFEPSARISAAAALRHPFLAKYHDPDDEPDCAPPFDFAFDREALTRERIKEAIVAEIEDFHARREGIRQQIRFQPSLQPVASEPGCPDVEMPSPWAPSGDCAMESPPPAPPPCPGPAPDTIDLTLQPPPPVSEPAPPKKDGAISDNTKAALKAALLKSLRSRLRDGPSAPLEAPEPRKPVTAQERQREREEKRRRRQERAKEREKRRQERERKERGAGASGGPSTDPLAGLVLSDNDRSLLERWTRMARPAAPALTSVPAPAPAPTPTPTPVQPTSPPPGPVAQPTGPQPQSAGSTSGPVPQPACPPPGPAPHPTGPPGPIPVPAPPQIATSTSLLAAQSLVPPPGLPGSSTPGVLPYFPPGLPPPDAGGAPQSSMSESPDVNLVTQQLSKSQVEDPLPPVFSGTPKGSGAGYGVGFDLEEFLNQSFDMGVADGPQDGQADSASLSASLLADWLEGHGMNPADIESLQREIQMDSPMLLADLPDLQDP
Experiment [15] is described as follows: P. berghei load reduction in hepatocytes – cell-based, HepG2, luciferase luminescence, HepG2 viability, primary screen (AID 624349; in the data active = parasite load remaining mostly below about 12%, no sharp cut-off; inactive = mostly above about 10%;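 note: 100% = mean of DMSO negative control wells on the same plate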). Particulars: P. berghei liver stage in HepG2, luciferase luminescence, concentration not given here; parasite load remaining: stronger effect = lower value; viability: measured here: HepG2 viability without parasites.
The nature of experiment [16]: compounds altering circadian rhythm period length – cell-based, LOPAC library, luminescence reporter (AID 2774; call rule not given here;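 note: values are relative to mean of DMSO wells on each plate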). Particulars: circadian reporter cells, at 7 µM, actives lie on both sides.
The subject of experiment [17] is Hepatitis C virus NS3 helicase. Briefly: blockers of NS3h binding to ssDNA – biochemical, fluorescence polarization, LOPAC1280 library, primary screen (AID 687035; in the data active = inhibition above about 37%). Particulars: Purified HCV NS3 helicase, Cy5-dT15 ssDNA binding fluorescence polarization; stronger effect = higher value; concentration not given here. For orientation: Fluorescence polarisation rises when a labelled molecule tumbles more slowly, as on binding a larger partner.

Experiment [18] is described as follows: blockers of cellular phospholipid synthesis – cell-based, LOPAC library, screen 4, primary screen (AID 1347384; call rule not given here). Particulars: animal cells, phospholipid biosynthesis inhibition screen; at 10 µM.
Experiment [19] is described as follows: galactose survival enhancers in mitochondrial complex I cybrids – cell-based, galactose medium, ATP luminescence, primary screen (AID 1645843;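 active = z-score of at least 1.8 in each of two replicates, scored against plate mean and spread of sample wells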;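 note: positive z means more ATP and so rescue of galactose-driven cybrid death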). Particulars: complex I mutant cybrid cells, 72 h, stronger effect = higher value.
[20] abbreviates: measured here: epithelial PC-3E GFP cell survival.
Setting [21] is: measured here: mesenchymal TEM4-18 mCherry cell survival.
[22] abbreviates: stronger effect = lower value, cell number ratio, induced over uninduced.
[23] abbreviates: measured here: relative caspase fold change +Dox/-Dox.
Setting [24] is: measured here: total cells with miR-34 induction, stronger effect = lower value.
Setting [25] is: measured here: total cells without miR-34 induction.
The mark [26] stands for this setting: MELAS cybrid survival, CellTiter-Glo 48 h, stronger effect = higher value.
The mark [27] stands for this setting: Rieske KO mouse fibroblast survival, CellTiter-Glo 72 h.

Several values for one entry are separate records, joined by “and”; a condition that tells them apart may be missing. Identical values can stand only once. For some of these results: Measured potencies and affinities stand elsewhere. Activity calls are given as the source filed them.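 Rule for the calls, unless noted: active = compounds whose cell count with miR-34 switched on is under 0.7 times the count with it off; inactive = the rest.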

The inhibition is the change of the read-out against control, counted positive when it falls. With `CN(C)CCOC(c1ccccc1)c1ccccc1` (tested in a mixture with another compound), the figures for the inhibition in experiment [1] and in experiment [9] were 13% and 11% (inactive), respectively. For the same compound, the score in [2] is 1.21. In addition, the rescue above control in experiment [3] came out at 26.8. Also, the cytochrome c release ratio in experiment [4] was 1.23. Also, the inhibition of aggregation in [5] worked out at 69.8%. In addition, in experiment [6], the glutamate uptake change was -19.1%. This compound displayed an inclusion score in [7] of 2. The same compound had an aggregation suppression score in experiment [8] of 0.942. For the same compound, the red/green cell ratio (normalised) in experiment [10] was 1.07 (inactive). In addition, the normalised cell number worked out at 1.32 in experiment [10] (setting [20]) and 1.41 in experiment [10] (setting [21]). For the same compound, the fold change in experiment [11] (setting [22]) is 0.893 (inactive) and 0.836 (inactive); in experiment [11] (setting [23]), 1.17 and 1.81. Further, the cell count in [11] (setting [24]) was 8830 and 11000; in experiment [11] (setting [25]) it was 9890 and 13100. Besides, the figures for the z-score in experiment [12] (setting [26]) and in experiment [12] (setting [27]) were 0.49 (inactive) and 0.296, respectively. Moreover, in experiment [13], the remaining NAD is 10 nM (inactive). Also, the luciferase signal in experiment [14] is 28 AU (inactive).
The viability is a read-out of living cells in per cent, often relative to untreated cells. Turning to `CC(C(=O)O)c1ccc(N2Cc3ccccc3C2=O)cc1` (stereo unspecified), the inhibition in [1] was -2.1%; in [9] it was -13% (inactive). This compound also had a score in experiment [2] of 0.89. Besides, in experiment [3], the rescue above control was -4.46. In addition, the cytochrome c release ratio in experiment [4] stood at 1.17. The same compound returned an inhibition of aggregation in experiment [5] of 83.7%. Moreover, the glutamate uptake change in experiment [6] was -13.2%. In experiment [7], this compound registered an inclusion score of 2.5. In experiment [8], this compound registered an aggregation suppression score of 1.02. For the same compound, the parasite load remaining in experiment [15] is 132% (inactive) and 273% (inactive) and 101% (inactive). For the same compound, the viability in [15] is 95.7% and 78.1% and 95.5%. In addition, the red/green cell ratio (normalised) in [10] was 1.39 (inactive). Further, the normalised cell number amounted to 0.94 in [10] (setting [20]) and 1.31 in experiment [10] (setting [21]). Besides, the fold change in experiment [11] (setting [22]) is 0.881 (inactive) and 0.915 (inactive); in [11] (setting [23]), 1.39 and 0.964. The cell count in [11] (setting [24]) was 9440 and 11300; in [11] (setting [25]) it was 10700 and 12400. The results for the z-score in experiment [12] (setting [26]) and in [12] (setting [27]) were 0.44 (inactive) and -0.221, respectively. In addition, the remaining NAD in [13] was 10 nM (inactive). In [14], the luciferase signal is 68 AU (inactive).
Turning to `CC(CN(C)C)CN1c2ccccc2Sc2ccccc21` (stereo unspecified), the inhibition in experiment [1] is -4.15%; in experiment [9] it was 3.47% (inactive). Also, in experiment [2], the score came to 1.25. This compound yielded a rescue above control in experiment [3] of 0. The cytochrome c release ratio in experiment [4] is 1.2. The inhibition of aggregation in experiment [5] came to 52.6%. The glutamate uptake change in experiment [6] is -15.4%. Also, the aggregation suppression score in experiment [8] was found to be 1.08. The parasite load remaining in [15] is 56% (inactive) and 101% (inactive) and 20% (inactive). The viability in [15] is 86.7% and 71.6% and 86.5%. Also, the red/green cell ratio (normalised) in experiment [10] is 0.95 (inactive). Moreover, the normalised cell number in [10] (setting [20]) is 1.1; in experiment [10] (setting [21]) it was 1.05. Besides, the fold change in experiment [11] (setting [22]) is 0.881 (inactive) and 0.895 (inactive); in experiment [11] (setting [23]), 1.1 and 2.21. Moreover, the cell count in experiment [11] (setting [24]) is 7480 and 9410; in [11] (setting [25]) it was 8490 and 10500. For the same compound, the z-score in experiment [12] (setting [26]) was 0.461 (inactive); in experiment [12] (setting [27]), -0.196. Moreover, the remaining NAD in [13] was 10 nM (inactive). Also, the luciferase signal in experiment [14] is 76 AU (inactive).
Consider `O=C1OC(=O)C2C3CCC(O3)C12` (stereo unspecified), for which, in [16], the period change was -0.06 h (inactive). The inhibition in experiment [17] is -2% (inactive); in [9], 14.8% (inactive). The red/green cell ratio (normalised) in experiment [10] is 0.77 (inactive). Besides, the normalised cell number in [10] (setting [20]) was determined as 1.38; in [10] (setting [21]), 1.06. The fold change in experiment [11] (setting [22]) is 1.08 (inactive); in [11] (setting [23]), 0.974. Besides, the cell count in experiment [11] (setting [24]) was found to be 8750; in [11] (setting [25]), 8080. Further, in experiment [18], the result was inactive. For the same compound, the luciferase signal in experiment [14] was 52 AU (inactive). Moreover, in experiment [19], the z-score is -0.385 (inactive).
With `O=C(O)c1cc2cc(F)ccc2[nH]1`, in experiment [16], the period change is 0.04 h (inactive). Further, the inhibition in experiment [17] is -2% (inactive); in experiment [9] it was 0.201% (inactive). Besides, the red/green cell ratio (normalised) in experiment [10] was 0.92 (inactive). In addition, the normalised cell number in experiment [10] (setting [20]) worked out at 0.97; in [10] (setting [21]) it was 0.89. The fold change in experiment [11] (setting [22]) is 0.936 (inactive); in experiment [11] (setting [23]), 1.52. Besides, the cell count came out at 9030 in experiment [11] (setting [24]) and 9650 in [11] (setting [25]). Moreover, the compound was classed as inactive in [18]. Moreover, the luciferase signal in experiment [14] was 24 AU (inactive). Further, the z-score in experiment [19] is 1.04 (inactive).
With `OCc1c[nH]c2ccccc12`, the inhibition in [9] was 14.9% (inactive). Also, the red/green cell ratio (normalised) in experiment [10] is 0.93 (inactive). The figures for the normalised cell number in experiment [10] (setting [20]) and in [10] (setting [21]) were 0.91 and 0.84, respectively. For the same compound, the fold change in experiment [11] (setting [22]) is 0.978 (inactive); in experiment [11] (setting [23]) it was 0.867. For the same compound, the values for the cell count in experiment [11] (setting [24]) and in [11] (setting [25]) were 8210 and 8390, respectively. In addition, the z-score is -0.392 (inactive) in experiment [12] (setting [26]) and -0.0559 in experiment [12] (setting [27]). Also, the luciferase signal in experiment [14] is 88 AU (inactive).
For the compound `NCCCCN`, the inhibition was -6.18% in experiment [1], -3% (inactive) in experiment [17] and -11.8% (inactive) in experiment [9]. Further, in [2], the score stood at 1.21. The compound also came in with a rescue above control in experiment [3] of 9.16. Further, the cytochrome c release ratio in experiment [4] is 0.9. Besides, the inhibition of aggregation in [5] came out at 70.6%. Moreover, the glutamate uptake change in experiment [6] was found to be 0.99%. In addition, the inclusion score in experiment [7] came out at 2. The compound further yielded an aggregation suppression score in experiment [8] of 1.37. Further, the period change in experiment [16] is 0.01 h (inactive). The red/green cell ratio (normalised) in experiment [10] was 1.04 (inactive). Moreover, the normalised cell number was found to be 0.98 in [10] (setting [20]) and 1.02 in experiment [10] (setting [21]). The results for the fold change in [11] (setting [22]) and in experiment [11] (setting [23]) were 1.02 (inactive) and 1.7, respectively. Also, the results for the cell count in experiment [11] (setting [24]) and in experiment [11] (setting [25]) were 9820 and 9630, respectively. Also, in experiment [18], the compound was called inactive. The luciferase signal in experiment [14] was 44 AU (inactive). Besides, the z-score in experiment [19] was 0.975 (inactive).
